pAkt inh: HTS Assay for Inhibitors of Akt Phophorylation: Primary Screen. 360,000 tested, 0.32% active. Neuro2A IGF-stimulated pAkt S473 HTRF, 20 min; stronger effect = lower value. activity change, % for hits at 50 µM; in the data active = activity change below about -80%; inconclusive = mostly about -51% to -80%; also: % is scaled to controls: 0 for no effect and ±100 for the full control effect
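Neuro2A cells in DMEM with 0.5% FBS, overnight at 37 deg C, given compound at single 50 µM final, then IGF (6 nM final) for 20 min at 37 deg C. Lysed; phospho-Akt Ser473 by HTRF after 24 h, 665/615 ratio.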
gsp antagonist: qHTS for Antagonists of gsp, the Etiologic Mutation Responsible for Fibrous Dysplasia/McCune-Albright Syndrome: qHTS; 340,000 tested, 0.4% active; gsp-mutant cells, cAMP HTRF, 30 min; AID 624288, 2012; Potency, µM (doses to about 76.9 µM), for inactives: at the highest dose activity change, negative = inhibition, actives largely listed as inhibitors; calls by dose curve; cell line not stated here;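 also: intracellular cAMP measured with PDE inhibitor Ro 20-1724 present during compound exposure; potency is read from the fitted curve at half-maximal effect; % is scaled to controls: 0 for no effect and ±100 for the full control effect; nearly all actives have a fitted effect of over 65% in size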
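HTRF cAMP measurement after 30 min RT detection following 30 min, 37C compound treatment alongside […] (added as 300 uM solution) in G418-selected cells seeded at 2000/well and grown 16–24 h.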
gsp ag: qHTS for Agonist of gsp, the Etiologic Mutation Responsible for Fibrous Dysplasia/McCune-Albright Syndrome: qHTS; Potency, µM (highest dose often 76.9 µM), for the others: top-dose activation (cAMP increase), usual class: activators; AID 624287, 2012; gsp mutant cells, cAMP HTRF, 30 min; 340,000 tested, 0.13% active; active = well fitted activation curve with a large enough effect; inconclusive = small, poorly fitted or top-dose-only effect, or another doubt; inactive = no such curve, though single readings can be large or run the other way; cell line not stated here;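 also: phosphodiesterase inhibitor Ro 20-1724 added with compounds to block cAMP breakdown; potency is read from the fitted curve at half-maximal effect; nearly all actives have a fitted effect of over 60% in size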
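Cells in DMEM/10% FBS with G418 were pretreated with compounds in DMSO plus […] (300 uM stock) for 30 min at 37C. cAMP was measured by HTRF (cAMP-d2 plus anti-cAMP antibody-K) after 30 min at room temperature.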
hERG WT inh: qHTS for Inhibitors of KCHN2 3.1: Wildtype qHTS; Voltage-gated inwardly rectifying potassium channel KCNH2 (Homo sapiens), Q12809; U2OS, BacMam KCNH2, thallium flux FluxOr; stronger effect = lower value; 340,000 tested, 0.37% active; activity change, % at 1.84 µM;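 active = maximum activity change below -70%; inconclusive = maximum activity change between -70% and -50%; inactive = maximum activity change above -50%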; also: % is scaled to controls: 0 for no effect and ±100 for the full control effect
Target sequence (Q12809 whole entry, looked up): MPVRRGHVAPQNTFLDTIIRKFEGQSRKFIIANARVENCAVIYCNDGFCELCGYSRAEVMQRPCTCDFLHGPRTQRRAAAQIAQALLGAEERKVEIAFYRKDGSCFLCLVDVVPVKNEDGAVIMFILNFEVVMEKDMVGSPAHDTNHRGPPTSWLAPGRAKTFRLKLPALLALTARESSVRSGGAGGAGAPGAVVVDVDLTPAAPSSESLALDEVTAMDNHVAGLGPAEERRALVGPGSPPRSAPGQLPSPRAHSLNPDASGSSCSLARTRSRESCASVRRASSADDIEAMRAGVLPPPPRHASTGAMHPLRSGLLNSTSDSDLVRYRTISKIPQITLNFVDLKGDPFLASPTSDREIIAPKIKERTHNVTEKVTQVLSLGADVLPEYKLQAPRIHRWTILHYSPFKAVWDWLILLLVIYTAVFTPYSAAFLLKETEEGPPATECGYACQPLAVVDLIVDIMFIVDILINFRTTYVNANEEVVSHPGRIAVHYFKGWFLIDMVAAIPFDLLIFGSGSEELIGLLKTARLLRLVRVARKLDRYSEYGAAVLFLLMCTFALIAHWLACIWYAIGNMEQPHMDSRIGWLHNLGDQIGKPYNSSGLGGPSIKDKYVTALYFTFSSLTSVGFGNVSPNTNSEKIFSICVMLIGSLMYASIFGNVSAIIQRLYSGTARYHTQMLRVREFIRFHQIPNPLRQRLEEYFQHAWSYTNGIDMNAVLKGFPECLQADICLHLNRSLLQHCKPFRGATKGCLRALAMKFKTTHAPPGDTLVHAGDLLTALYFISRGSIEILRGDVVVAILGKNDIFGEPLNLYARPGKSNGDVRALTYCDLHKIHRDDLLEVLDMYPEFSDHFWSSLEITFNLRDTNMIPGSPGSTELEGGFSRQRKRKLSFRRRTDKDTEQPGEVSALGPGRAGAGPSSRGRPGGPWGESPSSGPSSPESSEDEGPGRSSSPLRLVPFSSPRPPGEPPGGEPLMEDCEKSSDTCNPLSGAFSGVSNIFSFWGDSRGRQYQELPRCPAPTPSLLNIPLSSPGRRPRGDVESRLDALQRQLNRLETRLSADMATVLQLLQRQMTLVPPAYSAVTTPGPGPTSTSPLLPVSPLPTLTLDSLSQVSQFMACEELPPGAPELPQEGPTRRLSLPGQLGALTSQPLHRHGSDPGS
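U2OS cells transduced with wild-type KCNH2 virus are loaded with FluxOr dye for 45 min, and thallium flux is measured in kinetic reads before and after stimulation buffer. Rate constants are normalized to DMSO controls.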
KCNH2 3.1 inh: qHTS for Inhibitors of KCHN2 3.1: Mutant qHTS; AID 720553, 2013; Potassium voltage-gated channel subfamily H member 2, brain isoform KCNH2 3.1 (human); 340,000 tested, 0.95% active; activity change, % (tested at about 1.8 µM); U2OS KCNH2 3.1, thallium flux FluxOr; stronger effect = lower value;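 active = maximum activity change below -70%; inconclusive = maximum activity change from -70% to -50%; inactive = maximum activity change above -50%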;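 also: thallium influx rate constant from kinetic fluorescence after stimulation buffer; % is scaled to controls: 0 for no effect and ±100 for the full control effect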
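Thallium flux via FluxOr fluorescence (Red40 quencher, 45 min loading) in U2OS cells virally expressing the KCNH2 3.1 isoform (1.77 x 10^8 /mL virus, overnight at 37 C). Rate constants from 2-min kinetic reads post-stimulation, normalised to positive and negative controls.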
Glioma ERSR ind: qHTS for Inducers of the Endoplasmic Reticulum Stress Response (ERSR) in Human Glioma: qHTS. U87-MG GRP78 promoter luciferase reporter, 16 h. AID 602332, 2012. Potency, µM, inactives show at the highest dose activation, most hits filed as activators. 420,000 tested, 0.02% active; active = well fitted activation curve with a large enough effect; inconclusive = small, poorly fitted or top-dose-only effect; inactive = no such curve, though single readings can be large or run the other way; also: potency is read from the fitted curve at half-maximal effect; series mostly up to about 76 µM; % of control where 0% means no effect; nearly all actives have a fitted effect of over 35% in size
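Stably transfected U87-MG glioma cells carrying a GRP78-based luciferase sensor; 16 h compound incubation. Luminescence end-point read 10 min after Bright-Glo addition at room temperature.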
The depositor's hits bear a star; [ ] = remark or other dose. In the library only some 1.6% were active in any assay of this set; here they are far more common.

What do the screens show for `Clc1ccccc1OCCCCN1CCCCC1`?
pAkt inh: inactive; gsp antagonist: -24%; gsp ag: 2%; hERG WT inh: 14; KCNH2 3.1 inh: -1; Glioma ERSR ind: 7%

What do the screens show for `Cc1cccn2c(CNC3CCCc4ccccc43)c(C(=O)N3CCCCC3)nc12` (stereo not given)?
pAkt inh: inactive; gsp antagonist: 0%; gsp ag: -59%; hERG WT inh: -3; KCNH2 3.1 inh: -182*; Glioma ERSR ind: -5%

What do the screens show for `NC(=O)c1cccn1Cc1cccc(Cl)c1`?
pAkt inh: inactive; gsp antagonist: -19%; gsp ag: -43%; hERG WT inh: 11; KCNH2 3.1 inh: -3; Glioma ERSR ind: -4%

Results for CCOC(=O)c1cc(CC)sc1NC(=O)c1ccc2c(c1)OCCO2 ?
pAkt inh: -113%*; gsp antagonist: inconclusive; gsp ag: -38%; hERG WT inh: 0; KCNH2 3.1 inh: -2; Glioma ERSR ind: -1%

How did Cc1ccc(NC(=O)C2CCCN2C(=O)NCc2ccccc2)cc1 (stereo not given) do in these assays?
pAkt inh: inactive; gsp antagonist: 2%; gsp ag: -4%[15.4 µM]; hERG WT inh: 6; KCNH2 3.1 inh: -2; Glioma ERSR ind: -1%

What do the screens show for `C[N+]1(CC(=O)c2ccc(I)cc2)CCOCC1`?
Glioma ERSR ind: -2%

What do the screens show for `Cn1c(SCc2cccc([N+](=O)[O-])c2)nc2c(c1=O)SCC2`?
pAkt inh: inactive; gsp antagonist: 35µM*; gsp ag: 3%; hERG WT inh: -3; KCNH2 3.1 inh: 6; Glioma ERSR ind: -4%

Results for CCC(=O)Nc1cc(C(=O)O)ccc1Sc1ccccc1 ?
pAkt inh: inactive; gsp antagonist: -1%; gsp ag: -8%; hERG WT inh: 0; KCNH2 3.1 inh: -116*; Glioma ERSR ind: -1%

What do the screens show for `COc1cc(NC(C)=O)ccc1NC(=O)c1cc2ccccc2o1`?
pAkt inh: inactive; gsp antagonist: 3%; gsp ag: 5%; hERG WT inh: 13; KCNH2 3.1 inh: 18; Glioma ERSR ind: 0%

What do the screens show for `Cc1ccc(N(C(=O)CNC(=O)c2ccco2)C(C(=O)NC2CCCCC2)c2cccnc2)cc1C` (stereo not given)?
pAkt inh: inactive; gsp antagonist: 3%; gsp ag: -7%[15.4 µM]; hERG WT inh: -5; KCNH2 3.1 inh: -8; Glioma ERSR ind: -4%

What do the screens show for `Cc1ccccc1NC(=O)c1cc([N+](=O)[O-])ccc1NCCN1C(=O)CCC1=O`?
pAkt inh: inactive; gsp antagonist: -3%; gsp ag: 2%[15.4 µM]; hERG WT inh: 5; KCNH2 3.1 inh: -159*; Glioma ERSR ind: -3%

What do the screens show for `COc1ccc(C(=O)c2sc(Nc3cccc(OC)c3)c(C(=O)Nc3cccc(C)c3C)c2N)cc1`?
pAkt inh: inactive; gsp antagonist: 6%; gsp ag: 30%; hERG WT inh: -1; KCNH2 3.1 inh: -33; Glioma ERSR ind: 13µM*

How did Cc1nc(SCC(=O)N2CCCC2=O)c2c(C)c(C)sc2n1 do in these assays?
pAkt inh: inactive; gsp ag: inconclusive; hERG WT inh: -90*; KCNH2 3.1 inh: 10; Glioma ERSR ind: 1%

How did O=C(/C=C/c1ccccc1)Nc1ccc(N2CCCCC2)cc1 do in these assays?
pAkt inh: inactive; gsp antagonist: 3%; gsp ag: -1%; hERG WT inh: 19; KCNH2 3.1 inh: -81*; Glioma ERSR ind: 1%

How did Fc1cccc(Cc2noc(CN3CCN(C4CCc5ccccc5C4)CC3)n2)c1 (stereo not given) do in these assays?
pAkt inh: inactive; gsp antagonist: inconclusive; gsp ag: 5%[15.4 µM]; hERG WT inh: -24; KCNH2 3.1 inh: -85*; Glioma ERSR ind: -4%

What do the screens show for `CC(C)COc1ccc(CC(=O)NO)cc1`?
Glioma ERSR ind: -2%

Results for Cc1ccc(S(=O)(=O)CCC(=O)NCCN2C(=O)S/C(=C\c3ccccc3)C2=O)cc1 ?
pAkt inh: inactive; gsp antagonist: 50µM*; gsp ag: 4%; hERG WT inh: -4; KCNH2 3.1 inh: 10; Glioma ERSR ind: 10%

What do the screens show for `O=C(NC1CCCC1)c1cc(COc2ccc3ncccc3c2)on1`?
pAkt inh: inactive; gsp antagonist: -22%; gsp ag: 10%; hERG WT inh: -5; KCNH2 3.1 inh: 1; Glioma ERSR ind: -4%

What do the screens show for `CCCN(c1ccc(C(C)C)cc1)S(=O)(=O)c1ccc2c(c1)oc(=O)n2CC(=O)OCC`?
Glioma ERSR ind: 20µM*

What do the screens show for `C1=Cc2ccccc2/C1=C\c1cccc(/C=C2\C=Cc3ccccc32)c1`?
Glioma ERSR ind: -8%

What do the screens show for `COc1cccc(-c2ccnc(-n3ncc(C(=O)NCc4cccnc4)c3C3CC3)n2)c1`?
Glioma ERSR ind: -1%

How did Cc1ccc2[nH]c(C)cc(=O)c2c1 do in these assays?
Glioma ERSR ind: 45µM*

Results for Nc1nnc(-c2cccc([N+](=O)[O-])c2)o1 ?
pAkt inh: inactive; gsp antagonist: 3%; gsp ag: -13%[15.4 µM]; hERG WT inh: -92*; KCNH2 3.1 inh: 5; Glioma ERSR ind: 7%

How did CN(C)c1ccc(/C=C/N2C=CCc3c2ccc2ccccc32)cc1 do in these assays?
Glioma ERSR ind: -11%

How did CC(=O)c1ccc(C(=O)N2CCc3c(cnc(C)c3CNC(=O)c3ccc4c(c3)OCO4)C2)s1 do in these assays?
Glioma ERSR ind: -5%

Results for Cc1cc(NC(=O)c2ccc(F)cc2)n(CCOC(=O)c2ccc(F)cc2)n1 ?
pAkt inh: inactive; gsp antagonist: -3%; gsp ag: -17%; hERG WT inh: 6; KCNH2 3.1 inh: 1; Glioma ERSR ind: -3%
